This is one part of a sample in which hits are shown more often than they occur.
Choline anaer gr – choline-fed anaerobic bacterial growth inhibition; Gram-negative bacterium anaerobic choline minimal medium, absorbance growth; active compounds read low; calls only; 0.2% of 55,000 active; call rule not given here
Calls only; - = inactive; + = active, no number; ! = a repeat was not active.

SMILES	Choline anaer gr
CC(C)CCNC(=O)CSc1nc(-c2ccccc2)no1	-
Cc1ccc(NC(=O)CSc2nc(-c3ccc(C(C)C)cc3)no2)cc1	-
O=C(c1nc(-c2ccccc2)n(-c2ccc(Cl)cc2)n1)N1CCCC1	-
CCC(=O)N1CCCC1C(=O)N1CCCN(C)CC1 (stereo unspecified)	+
Cc1noc(C)c1C1CCCN1C(=O)c1c(Cl)cnn1C (stereo unspecified)	-
COc1ccc(-c2cc(C(=O)Nc3cc(C)ccc3C)nn2C2CCS(=O)(=O)C2)cc1 (stereo unspecified)	-
Cc1ccc(-c2cc(N3CCC(C(N)=O)CC3)nc(SCC(C)C)n2)cc1	-
O=C(NCCn1c(-c2ccccc2)nc2cccnc21)c1ccccc1Br	-
COc1ccc(C(=O)NC(=NCc2ccncc2)Nc2ccccc2)cc1OC	-
CC/C=C\C/C=C\C/C=C\C/C=C\C/C=C\CCCC(=O)O	+
CN1CCN(S(=O)(=O)c2cc(-c3ccc(=O)[nH]n3)ccc2Cl)CC1	-
CCC(Sc1nc2ncccc2[nH]1)C(=O)Nc1ccc(Br)cc1 (stereo unspecified)	-
CCCCN(C)c1ccc(NC(=O)C2CC2)c(C(=O)O)c1	-
COc1ccccc1NC(=O)Nc1ccc(Nc2cc(N3CCCC3)nc(C)n2)cc1	-
O=C(Nc1nc2ccccc2s1)c1ccc(S(=O)(=O)N2CCc3ccccc3C2)cc1	-
COc1cc(NC(=O)c2cn(-c3ccc(-c4noc(C)n4)cc3)nc2C)cc(OC)c1	-
CC/C=C\C/C=C\C/C=C\CCCCCCCCCC(=O)O	+
Cc1noc2ncnc(NC(C)C)c12	-
CCn1c(CN(c2ccc(F)cc2)S(C)(=O)=O)nnc1SCC(=O)c1ccccc1	-
COc1cc(NC(=O)CCc2c(C)nn(-c3ccc4nncn4n3)c2C)cc(OC)c1	-
Cn1c(=O)c(N2CCC(C(=O)NCCN3CCOCC3)CC2)nc2ccccc21	-
Cc1cc(C)cc(NC(=O)CC2(CC3=NS(=O)(=O)c4ccccc4N3)CCCC2)c1	-
Cc1cccc(NC(=O)c2sc(N3CCCC3=O)nc2C)n1	-
CN1CCCN(c2ccc(NC(=O)c3ccccc3Cl)c(C(=O)O)c2)CC1	-
CC(C)(C)c1csc(-c2csc(S(=O)(=O)Nc3ccc(Cl)cc3F)c2)n1	+
SMILES	Choline anaer gr
COc1ccc(-c2cc(-c3ccccc3)nc3c(C(=O)Nc4ccc(F)cc4)cnn23)cc1	-
CC(C)c1ccc(-c2noc(SCC(=O)Nc3ccccc3Cl)n2)cc1	-
Cc1cc(C)cc(NC(=O)Nc2cc3c(cc2N2CCCC2)n(C)c(=O)n3C)c1	-
CCCCC/C=C\CC1OC1C/C=C\C/C=C\CCCC(=O)O (stereo unspecified)	-
COc1cc(-c2noc(Cn3ccnc3)n2)cc(OC)c1OC	-
CCOc1ccccc1NC(=O)N(C)CCc1noc(COc2ccc(Cl)cc2)n1	-
CCn1c(CN(c2ccc(F)cc2)S(C)(=O)=O)nnc1SCC(=O)Nc1nc(C)cs1	-
Cn1c(=O)n(C)c2cc(N3CCCC3)c(NC(=O)Nc3ccc4c(c3)OCCO4)cc21	+
COc1ccc(NC(=O)C2CCN(S(=O)(=O)c3ccc4[nH]c(=O)sc4c3)CC2)c(OC)c1	-
CC(=O)NC1(C(F)(F)F)C(=O)N(CC2CCCO2)C2=C1C(=O)CC(C)(C)C2 (stereo unspecified)	-
c1ccc(SCc2nnc3sc(-c4cccnc4)nn23)cc1	+
CCCCC/C=C\C/C=C\CC1OC1C/C=C\CCCC(=O)O (stereo unspecified)	-
CCn1c(CN(c2ccc(F)cc2)S(C)(=O)=O)nnc1SCC(=O)Nc1ccc(F)cc1F	+
CC1CCCN(c2ccc(NC(=O)c3ccccc3Cl)c(C(=O)O)c2)C1 (stereo unspecified)	+
CC(C)OC(=O)CCC/C=C\C[C@@H]1[C@@H](/C=C/C(=O)COc2cccc(C(F)(F)F)c2)[C@H](O)C[C@@H]1O	-
COC(=O)c1ccccc1NC(=O)Cn1c(=O)c(CNc2ccccc2)cc2ccc(OC)cc21	-
c1nc2c(c(N3CCC(N4CCCCC4)CC3)n1)CCC2	+
CCOc1nc2c(c(C)nn2-c2ccc(C)cc2)c(C)c1CCC(=O)Nc1ccc(OC)c(OC)c1	-
CN1CCCN(c2ncnc3c2CCC3)CC1	-
O=c1[nH]c2ccc(S(=O)(=O)Nc3ccc(F)cc3F)cc2[nH]1	-
COc1ccc2cc3c(nc2c1)N(C(=O)c1ccc(S(=O)(=O)N2CCCC2)cc1)CC3	-
CC1=C(C(=O)Nc2ccc(Cc3ccncc3)cc2)C2(CCCCC2)OC1=O	-
Cc1[nH]c(C)c(S(=O)(=O)N2CCC(C(=O)Nc3ccc(F)cc3)CC2)c1C(=O)N1CCCC1	+
O=C(O)CCC/C=C/C[C@@H]1[C@@H](/C=C/[C@@H](O)COc2cccc(C(F)(F)F)c2)[C@H](O)C[C@@H]1O	-
CC(=O)NC(C)c1nc(-c2ccccc2)no1 (stereo unspecified)	-
SMILES	Choline anaer gr
CC(C)c1ccc(-c2noc(SCC(=O)NCC3CCCO3)n2)cc1 (stereo unspecified)	+
Cc1[nH]c(C)c(S(=O)(=O)N2CCC(C(=O)Nc3ccc(F)c(Cl)c3)CC2)c1C(=O)N1CCCC1	-
Cc1noc(C(=O)N2CCCCC2C)c1Cl (stereo unspecified)	-
COc1ccc(S(=O)(=O)NCCc2cn3c(C)csc3n2)cc1C	-
Cc1ccc(-c2noc3ncnc(N4CCC(C(=O)N(C)c5cc(C)ccc5C)CC4)c23)cc1	-
Clc1cccc(COc2cccc3ccc(N4CCCC4)nc23)c1	-
c1ccc(N2CCN(c3ncnc4c3CCC4)CC2)nc1	-
Cc1oc2ncnc(N3CCCCC3)c2c1C(=O)Nc1cccc(Cl)c1	-
O=C(Nc1ccc(N2CCC(Cc3ccccc3)CC2)cc1C(=O)O)c1ccccc1Cl	+
CC(C)(O/N=C(\C(=O)N[C@@H]1C(=O)N2C(C(=O)[O-])=C(C[n+]3ccccc3)CS[C@H]12)c1csc(N)n1)C(=O)O	-
CCCCC[C@H](O)/C=C/[C@H]1[C@H](O)CC(=O)[C@H]1CCCCCCC(=O)O	-
Cc1[nH]c(C)c(S(=O)(=O)N2CCc3ccccc3C2)c1C(=O)N1CCCC1	-
O=C(NCc1ccnc(N2CCSCC2)c1)Nc1ccc(F)cc1F	-
CN(C(=O)CSc1nc2ncccc2o1)c1ccccc1	-
CCc1ccc(NCc2cc3ccc(OC)cc3n(CC(=O)Nc3ccc4c(c3)OCO4)c2=O)cc1	+
CCn1c(CN(c2ccc(F)cc2)S(C)(=O)=O)nnc1SCC(=O)c1ccc(Cl)cc1	-
Cc1[nH]c(C)c(S(=O)(=O)N2CCC(C(=O)N3CCc4ccccc43)CC2)c1C(=O)N1CCCCC1	-
CCCCCCCCCCC/C=C\C/C=C\CCCC(=O)O	+
O=C(NCc1ccnc(N2CCSCC2)c1)Nc1cc(F)ccc1F	-
CC/C=C\C/C=C\C/C=C\CCCCCCCC(=O)O	-
CCOC(=O)c1c(-c2ccc(C)cc2)csc1NC(=O)Cc1coc2cc(C)ccc12	-
Cc1nc2sccn2c(=O)c1NC(=O)Cc1ccc(Cl)cc1	-

Compound activity: PubChem, ICCB-Longwood Screening Facility, Harvard Medical School
